Our source for the binding signal values is article PMC7862700, “An all-to-all approach to the identification of sequence-specific readers for epigenetic DNA modifications on cytosine”.

Assay in all cases: DAPPL (digital affinity profiling via proximity ligation, sequencing); 10 mM Tris-HCl pH 7.5, 50 mM NaCl, 1 mM DTT, 4% glycerol, room temperature, 30 min; GST-TFs on glutathione beads, 16-mer random dsDNA library, 0.1% formaldehyde crosslink after washing; high values mean tight binding
One assay concerns the target T1, FEV (Homo sapiens, UniProt Q99581 1-238).
T1 sequence: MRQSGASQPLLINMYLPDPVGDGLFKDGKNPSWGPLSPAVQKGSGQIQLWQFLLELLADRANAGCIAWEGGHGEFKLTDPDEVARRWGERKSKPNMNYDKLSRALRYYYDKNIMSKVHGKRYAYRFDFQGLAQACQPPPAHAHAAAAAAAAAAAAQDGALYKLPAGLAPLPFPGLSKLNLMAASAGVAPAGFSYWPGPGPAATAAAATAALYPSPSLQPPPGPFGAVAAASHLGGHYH
Particulars: protein: recombinant; tags: N-terminal GST; dsDNA, one strand shown. The method in brief:
(§1)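 Each value of binding signal is a hexamer's read frequency for a factor divided by the same hexamer's frequency in the tag-only sample. Barcoded, bead-captured GST fusions of human transcription factors made in yeast were pooled with that sample and incubated with 200 nmole of a random double-stranded 16-mer DNA library in Tris/NaCl/DTT/glycerol buffer at room temperature for 30 min. Washing, 0.1% formaldehyde crosslinking, proximity ligation, PCR and Illumina NextSeq500 sequencing followed.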

Another assay addresses ETV5 (Homo sapiens, UniProt P41161 1-510). The following applies: protein: recombinant; tags: N-terminal GST; dsDNA, one strand shown. In outline:
as §1

The target in a further assay is HSF1 (Homo sapiens, UniProt Q00613 1-529). Particulars: protein: recombinant; tags: N-terminal GST; chain copies: 3; dsDNA, one strand shown. In outline: as §1
A further assay concerns the target T2, SPIC (Homo sapiens, UniProt Q8N5J4 1-248).
T2 sequence: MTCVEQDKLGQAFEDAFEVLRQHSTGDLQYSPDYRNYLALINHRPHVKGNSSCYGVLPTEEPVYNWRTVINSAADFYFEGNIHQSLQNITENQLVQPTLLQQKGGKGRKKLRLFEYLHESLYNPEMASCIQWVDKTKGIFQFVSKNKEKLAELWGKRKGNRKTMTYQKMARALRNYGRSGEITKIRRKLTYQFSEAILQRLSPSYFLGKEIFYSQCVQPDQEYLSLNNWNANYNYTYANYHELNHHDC
Particulars: protein: recombinant; tags: N-terminal GST; dsDNA, one strand shown. In outline: as §1

The target in the next assay is ELF4 (Homo sapiens, UniProt Q99607 1-663). Particulars: protein: recombinant; tags: N-terminal GST; dsDNA, one strand shown. In outline: as §1
Another assay deals with T3, ELK4 (Homo sapiens, UniProt P28324-2 1-405).
T3 sequence: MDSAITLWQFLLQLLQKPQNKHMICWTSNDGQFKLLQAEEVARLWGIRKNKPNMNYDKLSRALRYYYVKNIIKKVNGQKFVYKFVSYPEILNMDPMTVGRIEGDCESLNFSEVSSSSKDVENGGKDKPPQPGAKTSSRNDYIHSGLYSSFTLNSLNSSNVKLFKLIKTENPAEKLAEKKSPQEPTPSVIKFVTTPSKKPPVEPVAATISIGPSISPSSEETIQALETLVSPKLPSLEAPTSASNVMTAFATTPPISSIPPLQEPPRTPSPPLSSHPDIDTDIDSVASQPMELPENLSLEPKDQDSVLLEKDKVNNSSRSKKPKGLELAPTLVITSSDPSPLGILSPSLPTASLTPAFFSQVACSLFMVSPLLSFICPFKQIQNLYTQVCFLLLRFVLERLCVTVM
The following applies: protein: recombinant; tags: N-terminal GST; dsDNA, one strand shown. The method in brief: as §1

Another assay concerns the target T4, ETV2 (Homo sapiens, UniProt O00321 1-342).
T4 sequence: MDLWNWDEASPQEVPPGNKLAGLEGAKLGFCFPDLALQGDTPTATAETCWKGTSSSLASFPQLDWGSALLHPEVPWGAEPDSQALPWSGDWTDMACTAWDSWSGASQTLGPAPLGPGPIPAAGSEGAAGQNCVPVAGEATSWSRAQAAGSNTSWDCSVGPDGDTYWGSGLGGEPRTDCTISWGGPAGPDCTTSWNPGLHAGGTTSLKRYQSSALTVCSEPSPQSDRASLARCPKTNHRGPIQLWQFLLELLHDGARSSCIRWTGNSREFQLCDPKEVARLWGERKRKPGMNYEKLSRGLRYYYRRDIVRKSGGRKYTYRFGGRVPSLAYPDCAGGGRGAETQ
Particulars: protein: recombinant; tags: N-terminal GST; dsDNA, one strand shown. The method in brief:
as §1

The target in a further assay is T5, ELF3 (Homo sapiens, UniProt P78545 1-371).
T5 sequence: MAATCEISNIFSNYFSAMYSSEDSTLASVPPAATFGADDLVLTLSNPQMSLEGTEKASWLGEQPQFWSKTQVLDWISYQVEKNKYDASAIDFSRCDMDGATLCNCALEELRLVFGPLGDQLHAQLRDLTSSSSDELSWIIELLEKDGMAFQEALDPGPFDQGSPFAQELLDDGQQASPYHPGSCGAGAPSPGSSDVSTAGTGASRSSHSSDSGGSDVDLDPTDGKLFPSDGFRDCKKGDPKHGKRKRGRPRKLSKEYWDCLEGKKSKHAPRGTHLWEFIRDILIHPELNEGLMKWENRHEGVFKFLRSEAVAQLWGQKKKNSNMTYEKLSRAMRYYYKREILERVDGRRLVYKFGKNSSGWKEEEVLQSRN
Particulars: protein: recombinant; tags: N-terminal GST; dsDNA, one strand shown. The method in brief: as §1

A further assay concerns the target CRX (Homo sapiens, UniProt O43186 1-299). Particulars: protein: recombinant; tags: N-terminal GST; dsDNA, one strand shown. The method in brief: as §1
The next assay has as its target ETV1 (Homo sapiens, UniProt P50549 1-477). Particulars: protein: recombinant; tags: N-terminal GST; dsDNA, one strand shown. In outline: as §1
For the next assay, the target named is T6, ERF (Homo sapiens, UniProt P50548 1-548).
T6 sequence: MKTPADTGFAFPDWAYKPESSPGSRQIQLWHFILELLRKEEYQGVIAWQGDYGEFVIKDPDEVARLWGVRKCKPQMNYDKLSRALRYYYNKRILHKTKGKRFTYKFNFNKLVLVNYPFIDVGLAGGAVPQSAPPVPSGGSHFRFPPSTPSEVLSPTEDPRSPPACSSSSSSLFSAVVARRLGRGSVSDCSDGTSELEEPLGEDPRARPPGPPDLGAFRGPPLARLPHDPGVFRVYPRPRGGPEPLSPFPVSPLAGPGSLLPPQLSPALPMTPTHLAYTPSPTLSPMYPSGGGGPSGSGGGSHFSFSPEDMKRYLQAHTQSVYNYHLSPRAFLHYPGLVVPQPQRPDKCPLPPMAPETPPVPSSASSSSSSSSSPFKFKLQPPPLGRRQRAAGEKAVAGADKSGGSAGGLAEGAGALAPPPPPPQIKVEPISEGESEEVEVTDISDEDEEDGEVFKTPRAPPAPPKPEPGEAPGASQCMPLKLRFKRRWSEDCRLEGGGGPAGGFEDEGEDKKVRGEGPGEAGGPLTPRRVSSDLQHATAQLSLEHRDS
The following applies: protein: recombinant; tags: N-terminal GST; dsDNA, one strand shown. In outline: as §1

For a further assay, the target named is T7, ETV3L (Homo sapiens, UniProt Q6ZN32 1-361).
T7 sequence: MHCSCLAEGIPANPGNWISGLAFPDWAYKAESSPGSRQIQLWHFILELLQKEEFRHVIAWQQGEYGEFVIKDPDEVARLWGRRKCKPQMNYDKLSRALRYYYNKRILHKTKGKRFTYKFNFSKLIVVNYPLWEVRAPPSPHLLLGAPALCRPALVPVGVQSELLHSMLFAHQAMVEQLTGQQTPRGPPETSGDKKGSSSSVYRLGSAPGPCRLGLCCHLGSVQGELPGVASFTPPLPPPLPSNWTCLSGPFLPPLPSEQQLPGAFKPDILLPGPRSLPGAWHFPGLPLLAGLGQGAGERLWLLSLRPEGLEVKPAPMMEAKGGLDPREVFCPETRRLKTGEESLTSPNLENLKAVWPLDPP
Particulars: protein: recombinant; tags: N-terminal GST; dsDNA, one strand shown. The method in brief:
as §1

A further assay addresses T8, ETS2 (Homo sapiens, UniProt P15036 1-469).
T8 sequence: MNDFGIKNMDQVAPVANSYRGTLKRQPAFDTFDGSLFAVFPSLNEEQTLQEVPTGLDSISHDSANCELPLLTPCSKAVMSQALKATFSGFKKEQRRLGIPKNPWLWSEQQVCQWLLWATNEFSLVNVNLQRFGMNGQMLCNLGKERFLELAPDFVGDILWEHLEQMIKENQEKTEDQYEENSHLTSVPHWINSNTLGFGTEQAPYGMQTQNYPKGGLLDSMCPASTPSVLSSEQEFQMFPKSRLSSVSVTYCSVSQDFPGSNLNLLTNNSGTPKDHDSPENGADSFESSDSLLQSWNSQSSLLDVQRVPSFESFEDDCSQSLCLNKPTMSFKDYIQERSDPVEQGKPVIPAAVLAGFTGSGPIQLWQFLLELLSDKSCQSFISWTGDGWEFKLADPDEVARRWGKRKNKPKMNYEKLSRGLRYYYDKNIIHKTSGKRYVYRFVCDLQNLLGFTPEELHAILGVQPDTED
Particulars: protein: recombinant; tags: N-terminal GST; dsDNA, one strand shown. In outline: as §1

Another assay has as its target T9, SPDEF (Homo sapiens, UniProt O95238 1-335).
T9 sequence: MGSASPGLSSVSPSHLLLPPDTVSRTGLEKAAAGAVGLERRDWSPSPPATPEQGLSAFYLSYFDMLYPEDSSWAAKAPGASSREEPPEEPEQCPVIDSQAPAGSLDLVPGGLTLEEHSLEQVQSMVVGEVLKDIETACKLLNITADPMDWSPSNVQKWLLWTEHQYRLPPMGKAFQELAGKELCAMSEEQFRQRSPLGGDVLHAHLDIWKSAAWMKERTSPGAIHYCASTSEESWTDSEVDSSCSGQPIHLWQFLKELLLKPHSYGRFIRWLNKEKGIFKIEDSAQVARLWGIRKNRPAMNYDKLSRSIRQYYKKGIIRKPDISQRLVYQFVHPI
Particulars: protein: recombinant; tags: N-terminal GST; dsDNA, one strand shown. The method in brief: as §1

For another assay, the target named is T10, ETV7 (Homo sapiens, UniProt Q9Y603 1-341).
T10 sequence: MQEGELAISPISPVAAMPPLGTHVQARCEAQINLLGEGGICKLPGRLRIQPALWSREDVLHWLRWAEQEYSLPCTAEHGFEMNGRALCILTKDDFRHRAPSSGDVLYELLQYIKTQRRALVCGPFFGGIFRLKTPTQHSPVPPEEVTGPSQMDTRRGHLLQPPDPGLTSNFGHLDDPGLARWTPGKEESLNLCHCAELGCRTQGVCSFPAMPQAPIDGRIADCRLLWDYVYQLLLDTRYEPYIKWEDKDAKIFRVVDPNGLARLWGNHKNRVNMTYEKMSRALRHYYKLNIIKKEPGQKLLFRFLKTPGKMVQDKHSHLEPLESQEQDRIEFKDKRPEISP
Particulars: protein: recombinant; tags: N-terminal GST; dsDNA, one strand shown. In outline: as §1

A further assay deals with T11, ELF5 (Homo sapiens, UniProt Q9UKW6-2 1-255).
T11 sequence: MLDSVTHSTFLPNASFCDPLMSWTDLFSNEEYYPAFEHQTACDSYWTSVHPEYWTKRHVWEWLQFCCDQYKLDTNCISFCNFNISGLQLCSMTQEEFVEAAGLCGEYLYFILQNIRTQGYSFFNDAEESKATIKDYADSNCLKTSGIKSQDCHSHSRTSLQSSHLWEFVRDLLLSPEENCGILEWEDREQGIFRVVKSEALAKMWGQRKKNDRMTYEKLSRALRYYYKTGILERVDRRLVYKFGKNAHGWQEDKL
The following applies: protein: recombinant; tags: N-terminal GST; dsDNA, one strand shown. In outline:
as §1

The target of another assay is T12, ETV3 (Homo sapiens, UniProt P41162-2 1-143).
T12 sequence: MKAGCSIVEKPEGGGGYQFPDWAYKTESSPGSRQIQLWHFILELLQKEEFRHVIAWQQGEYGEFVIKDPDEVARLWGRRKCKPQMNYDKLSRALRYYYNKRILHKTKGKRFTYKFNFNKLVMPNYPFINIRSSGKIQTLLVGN
Particulars: protein: recombinant; tags: N-terminal GST; dsDNA, one strand shown. In outline:
as §1

Another assay deals with ETV6 (Homo sapiens, UniProt P41212 1-452). The following applies: protein: recombinant; tags: N-terminal GST; dsDNA, one strand shown. In outline:
as §1

ETV1, sequence (P50549 whole entry): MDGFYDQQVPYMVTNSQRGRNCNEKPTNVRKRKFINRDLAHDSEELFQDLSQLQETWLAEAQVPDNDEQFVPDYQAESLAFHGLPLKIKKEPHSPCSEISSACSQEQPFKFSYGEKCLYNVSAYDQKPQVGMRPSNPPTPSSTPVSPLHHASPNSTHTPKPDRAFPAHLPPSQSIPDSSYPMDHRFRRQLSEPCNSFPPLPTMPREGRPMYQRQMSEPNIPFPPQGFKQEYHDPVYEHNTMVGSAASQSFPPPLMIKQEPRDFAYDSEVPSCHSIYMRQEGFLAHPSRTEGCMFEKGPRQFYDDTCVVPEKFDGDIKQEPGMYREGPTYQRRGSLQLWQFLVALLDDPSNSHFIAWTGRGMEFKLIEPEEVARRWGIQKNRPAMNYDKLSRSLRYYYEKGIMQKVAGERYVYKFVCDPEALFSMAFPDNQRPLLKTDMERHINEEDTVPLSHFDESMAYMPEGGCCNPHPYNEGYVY
ETV5, sequence (P41161 whole entry): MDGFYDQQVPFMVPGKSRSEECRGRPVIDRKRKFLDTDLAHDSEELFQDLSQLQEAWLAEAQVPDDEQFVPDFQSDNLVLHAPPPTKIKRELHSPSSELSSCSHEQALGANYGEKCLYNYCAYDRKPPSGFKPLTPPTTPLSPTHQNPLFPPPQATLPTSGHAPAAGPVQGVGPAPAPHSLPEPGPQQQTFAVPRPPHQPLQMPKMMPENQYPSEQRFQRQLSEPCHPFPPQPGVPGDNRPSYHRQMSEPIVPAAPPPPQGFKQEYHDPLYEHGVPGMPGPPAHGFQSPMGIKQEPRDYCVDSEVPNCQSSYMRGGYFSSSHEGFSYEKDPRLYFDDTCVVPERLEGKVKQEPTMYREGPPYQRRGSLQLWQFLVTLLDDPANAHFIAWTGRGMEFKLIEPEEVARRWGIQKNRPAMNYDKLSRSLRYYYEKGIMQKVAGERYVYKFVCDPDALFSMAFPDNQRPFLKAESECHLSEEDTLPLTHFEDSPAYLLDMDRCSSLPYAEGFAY
HSF1, sequence (Q00613 whole entry): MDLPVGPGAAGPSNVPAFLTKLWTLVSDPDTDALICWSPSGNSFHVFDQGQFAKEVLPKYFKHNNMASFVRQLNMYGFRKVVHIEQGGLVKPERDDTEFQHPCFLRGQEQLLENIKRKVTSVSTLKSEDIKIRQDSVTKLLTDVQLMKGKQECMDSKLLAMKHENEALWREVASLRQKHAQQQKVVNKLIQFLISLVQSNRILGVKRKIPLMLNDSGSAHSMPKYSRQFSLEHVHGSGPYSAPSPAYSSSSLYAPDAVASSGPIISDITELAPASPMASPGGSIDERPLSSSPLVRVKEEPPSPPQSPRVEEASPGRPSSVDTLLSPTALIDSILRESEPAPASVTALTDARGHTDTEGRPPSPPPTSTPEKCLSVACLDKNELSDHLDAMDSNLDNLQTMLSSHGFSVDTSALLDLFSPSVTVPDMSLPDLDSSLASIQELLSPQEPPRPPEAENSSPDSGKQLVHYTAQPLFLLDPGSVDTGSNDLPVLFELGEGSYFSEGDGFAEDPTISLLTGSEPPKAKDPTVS
ELF4, sequence (Q99607 whole entry): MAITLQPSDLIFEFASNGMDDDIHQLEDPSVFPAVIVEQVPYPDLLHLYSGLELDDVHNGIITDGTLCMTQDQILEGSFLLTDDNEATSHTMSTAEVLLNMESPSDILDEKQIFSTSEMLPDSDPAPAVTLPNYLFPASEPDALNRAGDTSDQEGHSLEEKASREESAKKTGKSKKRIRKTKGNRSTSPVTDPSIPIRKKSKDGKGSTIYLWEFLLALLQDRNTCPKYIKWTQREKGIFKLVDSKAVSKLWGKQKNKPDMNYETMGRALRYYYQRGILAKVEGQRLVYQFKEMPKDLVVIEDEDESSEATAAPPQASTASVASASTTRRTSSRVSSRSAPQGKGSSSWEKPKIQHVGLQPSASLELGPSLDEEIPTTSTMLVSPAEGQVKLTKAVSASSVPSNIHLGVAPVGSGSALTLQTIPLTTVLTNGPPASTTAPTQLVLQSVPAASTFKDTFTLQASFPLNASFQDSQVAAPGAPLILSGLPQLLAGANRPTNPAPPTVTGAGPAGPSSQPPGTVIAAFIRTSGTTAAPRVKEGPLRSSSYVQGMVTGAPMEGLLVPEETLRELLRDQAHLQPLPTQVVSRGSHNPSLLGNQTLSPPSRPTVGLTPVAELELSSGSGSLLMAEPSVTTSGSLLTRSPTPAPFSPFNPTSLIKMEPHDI
ETV6, sequence (P41212 whole entry): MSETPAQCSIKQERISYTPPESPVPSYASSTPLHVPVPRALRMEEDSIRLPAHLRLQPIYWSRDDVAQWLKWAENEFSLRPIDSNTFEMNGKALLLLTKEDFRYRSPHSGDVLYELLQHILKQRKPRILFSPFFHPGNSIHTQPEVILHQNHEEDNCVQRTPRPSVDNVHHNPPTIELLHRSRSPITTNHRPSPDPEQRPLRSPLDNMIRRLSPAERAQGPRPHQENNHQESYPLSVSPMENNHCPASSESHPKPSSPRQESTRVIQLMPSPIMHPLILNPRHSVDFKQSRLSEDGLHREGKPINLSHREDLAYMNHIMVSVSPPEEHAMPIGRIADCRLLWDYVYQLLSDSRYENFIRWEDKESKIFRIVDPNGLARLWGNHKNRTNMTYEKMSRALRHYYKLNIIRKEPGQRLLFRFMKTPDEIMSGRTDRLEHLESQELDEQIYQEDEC
CRX, sequence (O43186 whole entry): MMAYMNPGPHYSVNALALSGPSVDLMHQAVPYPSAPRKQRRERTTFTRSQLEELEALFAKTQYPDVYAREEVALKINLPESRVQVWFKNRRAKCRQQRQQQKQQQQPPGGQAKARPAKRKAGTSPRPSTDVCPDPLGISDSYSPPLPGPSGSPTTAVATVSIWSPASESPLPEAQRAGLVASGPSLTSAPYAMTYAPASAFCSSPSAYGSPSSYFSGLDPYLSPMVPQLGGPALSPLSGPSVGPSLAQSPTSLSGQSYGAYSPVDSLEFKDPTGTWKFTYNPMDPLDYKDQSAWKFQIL

In the case of ACATAA, the binding signal with FEV was 1.04 fold enrichment (6-mer frequency, TF over GST control); with ETV5 it was 1.13 fold enrichment (6-mer frequency, TF over GST control); in the assay with HSF1, 1.2 fold enrichment (6-mer frequency, TF over GST control); with SPIC, 1.19 fold enrichment (6-mer frequency, TF over GST control); with ELF4, 1.09 fold enrichment (6-mer frequency, TF over GST control); with ELK4 it was 1.14 fold enrichment (6-mer frequency, TF over GST control). The binding signal is 1.15 fold enrichment (6-mer frequency, TF over GST control) in the assay with ETV2; 1.17 fold enrichment (6-mer frequency, TF over GST control) with ELF3; 1.34 fold enrichment (6-mer frequency, TF over GST control) with CRX; 1.07 fold enrichment (6-mer frequency, TF over GST control) in the assay with ETV1; 1.05 fold enrichment (6-mer frequency, TF over GST control) with ERF; 1.1 fold enrichment (6-mer frequency, TF over GST control) with ETV3L. Further, the binding signal with ETS2 was 1.07 fold enrichment (6-mer frequency, TF over GST control); with SPDEF it was 1.03 fold enrichment (6-mer frequency, TF over GST control); in the assay with ETV7 it was 1.11 fold enrichment (6-mer frequency, TF over GST control); in the assay with ELF5, 1.09 fold enrichment (6-mer frequency, TF over GST control); with ETV3 it was 1.09 fold enrichment (6-mer frequency, TF over GST control); with ETV6, 1.08 fold enrichment (6-mer frequency, TF over GST control).
